Results on 40 compounds are retold here after PubChem BioAssay (NCI).

The panel holds about 83,000 compounds, 20% with a hit somewhere; the sample as a whole holds those more often.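 Assay: single dose, 48 h. Readout: percent growth (0 = no net growth; negative = cell death). Active: <10.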 Unmarked numbers belong to inactive results. Calls of active or inactive are those of the source.

This experiment has as its system MDA-MB-468 breast. The experiment in a line: NCI-60 one-dose screen, 48 h (100 = growth as untreated, 0 = no growth, -100 = all killed). The conditions noted are these: 10 µM unless noted.
For `Cc1cccc(-[n+]2noc(N)n2)c1`, the growth is 96.4%.

For the compound `O=C1NC(c2ccc(Cl)c(Cl)c2)=C/C1=C\c1ccccc1`, the growth is 63.3%. Regarding `CN1C(=O)/C(=C\c2c(Cl)cccc2Cl)c2ccccc21`, the growth is 37.7%. In the case of `COc1ccc(NC2=NC(C)(CO)CS2)cc1` (stereo not given) it was 108%; in that of `CC(=O)Nc1cccc(Nc2nc(N[C@H](C)c3ccccc3)c3ccccc3n2)c1`, 6.66% (active).

For `COc1ccc(C(=O)c2cc(OC)c(OC)c(OC)c2)cc1OC(=O)C(Cl)(Cl)Cl`, the growth was 35.8%. In the case of `COc1cc(/C=C/C(=O)C2=C(/C=C/c3ccc(O)c(OC)c3)NC(=O)NC2c2ccc(O)c(OC)c2)ccc1O` (stereo not given) it was 88.7%. On to `COc1cc(-c2nn(-c3cccc(NC(=O)CCNc4ccc(N5CCOCC5)cc4)c3)cc2-c2ccncc2)ccc1Cl`, for which the growth was 30.7%. In the case of `CN(C)[C@@H]1C(=O)C(C(=O)NCc2nc3[nH]cnc(=S)c3[nH]2)=C(O)[C@@]2(O)C(=O)C3=C(O)c4c(O)cccc4[C@@](C)(O)[C@H]3C[C@@H]12` it was 81.2%; in that of `Cc1cnc(Nc2ccc(OCCN3CCCC3)cc2)nc1Nc1cccc(S(=O)(=O)NC(C)(C)C)c1`, -16.6% (active); in that of `C=C(C)C1CC(O)C2(C)CCCC3C2C1CC(C)C3(C)CC/C(C)=C/C(O)C1CCC(=O)c2c(OC)cc(OC)cc21` (stereo not given), 0.0686% (active). In the case of `O=C1NC(=C(Cl)Cl)/C(=N/S(=O)(=O)NCCc2c[nH]c3ccccc23)N1` it was -3.27% (active); in that of `CCCCCCCCCCCCCCCCC(C(=O)O)C(O)(CC(=O)O)C(=O)O` (stereo not given), 102%. In the case of `Cc1ccc(S(=O)(=O)NCCCNc2nccc(-c3[nH]c(-c4ccccc4)nc3-c3ccc(F)c(O)c3)n2)cc1` it was 33.9%. As for `N=C(N)c1ccc(-c2ccc(-c3ccccc3)s2)s1`, the growth was -94.5% (active). `CNc1ccc(-c2cc(=O)oc3ccc(Cl)cc23)cc1`: the growth is 39.5%. In the case of `Cc1ccc(CNS(=O)(=O)/N=C2\NC(=O)NC2=C(Cl)Cl)cc1` it was 1.67% (active); in that of `Cc1cc(C)c2c(n1)sc1c(Nc3ccc(O)cc3)ncnc12`, 23.8%. The value for `N=c1c2c(=N)n3c(nc2nc2n1-c1ccccc1Sc1ccccc1-2)sc1cc(Cl)ccc13` was -11.8% (active); that for `O=[N+]([O-])c1ccc2[nH]cc(-c3c4ccsc4cc4[nH]c5ccc([N+](=O)[O-])cc5c34)c2c1` was 1.21% (active); that for `CCN1CCN(c2cc(C)nc(N(CCCNc3ccnc4cc(Cl)ccc34)Cc3ccc4c(c3)OCO4)n2)CC1` was -55.5% (active). For `O=S(=O)(NCCCNc1nccc(-c2c(-c3cccc(F)c3)nc3occn23)n1)c1cccc2ccccc12`, the growth is 15.3%. As for `O=C1[C@H]2Cc3c([nH]c4ccccc34)[C@H](c3ccc(Br)cc3)N2C(=O)CN1C1CCN(CC2CCCCC2)CC1`, the growth was 80.1%. The value for `Cc1ccc(C(=O)Nc2ccc(CN3CCN(C)CC3)c(C(F)(F)F)c2)cc1C#Cc1cnc(N)c2ccc(C#N)cc12` was 34.9%.

In the case of `COc1cc2c(c(O)c1Br)C(=O)c1c(O)cc(C[C@H](C)O)cc1[C@H]2[C@H]1c2cc(C[C@H](C)O)cc(O)c2C(=O)c2c1cc(OC)c(Br)c2O`, the growth is -14.5% (active). The value for `COc1ccc(C(c2cc(OC)c(OC)c(OC)c2)n2ccnc2)cc1O` (stereo not given) was 15.6%.

As for `CN(C)CCC1(c2ccccc2)CCN(C)C1=O` (stereo not given), the growth was 94.7%. With `CNC(=O)c1cc(Oc2ccc3c(c2)sc2nc(-c4ccc(Cl)cc4)cn23)ccn1`, the growth is 77.3%. In the case of `COc1ccc(/C(=C\c2ccc3c(c2)OCO3)C(=O)Nc2nc3ccccc3s2)cc1OC` it was 90.5%.

As to `O=C1NC(=O)C(Cc2ccccc2)(Cc2ccccc2)N1`, the growth was 104%. The value for `C#C[C@]1(O)CC[C@H]2[C@@H]3CC=C4c5sc(Nc6cccc(C)n6)nc5CC[C@]4(C)[C@H]3CC[C@@]21C` was 35.7%; that for `O=C1C(Cl)=C(Nc2ccccc2)C(=O)c2ccccc21` was -77.8% (active).

Consider `COc1ccc(NC(=O)c2ccc(NC3=C(c4ccc(Cl)cc4)C(=O)NC3=O)cc2)cc1`, for which the growth was 88.1%. With `CC(=O)O[C@@H]1/C=C/C(=O)N[C@@H](C)CCC/C=C/[C@@H]2CCC[C@H]21`, the growth is 101%. With `C=C(C)[C@@H]1CC[C@]2(C(=O)NC(COC(=O)C(Cl)Cl)(COC(=O)C(Cl)Cl)COC(=O)C(Cl)Cl)CC[C@]3(C)[C@H](CC[C@@H]4[C@@]5(C)CC[C@H](OC(C)=O)C(C)(C)[C@@H]5CC[C@]43C)[C@@H]12`, the growth is 61.7%. The value for `O=C(CCl)N1CCN(C/C=C/c2ccccc2)CC1` was 81%.

Take `COC(=O)[C@]12CC[C@@H](C)[C@H](C)[C@@H]1C1=CC[C@@H]3[C@@]4(C)C[C@@H](OC(C)=O)[C@H](O)[C@@](C)(COC(C)=O)[C@@H]4[C@H](O)C[C@@]3(C)[C@]1(C)CC2`: the growth is -90.2% (active). For `Cc1ccc2c(c1)c(-c1nc(-c3c[nH]c4ncccc34)cs1)cn2C`, the growth was -2.68% (active). As for `CCOC(=O)CC1CSC(N/N=C(/C)c2cccc(C(F)(F)F)c2)=N1` (stereo not given), the growth was 104%. Take `O=C1NC(=O)c2cc([N+](=O)[O-])ccc21`: the growth is 96.1%.
